Measured values from PubChem BioAssay (Tox21).
Several values for one entry are separate records, joined by “and”; a condition that tells them apart may be missing. Identical values can stand only once. Records with an inconclusive call do not appear. Entries that show only a call come without a potency. Some compounds were tested as several samples or in several runs, with calls that do not always agree. Activity calls are given as the source filed them. Unless noted, calls come from the whole dose curve; as a rule, active = well fitted curve in the direction sought with a large enough effect in the repeat runs; inconclusive = weak or mixed curves; inactive = no such curve, though single readings can be large; an effect the other way counts as inactive or inconclusive.

Tests used:
[1] = qHTS assay to identify small molecule agonists of the peroxisome proliferator-activated receptor delta (PPARd) signaling pathway - cell viability counter screen (AID 743211); note: nearly all actives have a fitted effect of over 55% in size; note: potency is the fitted concentration of half-maximal effect
Method in brief: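 Read-out: CellTiter-Glo luminescence, 30 min RT, measured in the same wells as the beta-lactamase reporter. Cells: GeneBLAzer PPAR delta UAS-bla HEK293H, 3000 cells/well, compound exposure 17 h at 37C.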

[2] = target: Peroxisome proliferator-activated receptor delta (Homo sapiens) (UniProt Q03181); test: qHTS assay to identify small molecule agonists of the peroxisome proliferator-activated receptor delta (PPARd) signaling pathway (AID 743212; calls by dose curve)
Method in brief: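 Quantitative high-throughput agonist screen in a HEK293H beta-lactamase reporter line under UAS control. Compounds in DMSO, at 37 C. Fluorescence read after 2 h with FRET substrate at room temperature.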

[3] = qHTS assay to identify small molecule antagonists of the peroxisome proliferator-activated receptor delta (PPARd) signaling pathway - cell viability counter screen (AID 743213); note: nearly all actives have a fitted effect of over 50% in size; note: potency is the fitted concentration of half-maximal effect
Method in brief: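 PPARd-bla HEK293H cells were treated with compounds plus agonist L165041 (300 nM final) for 17 h at 37 C. Viability was then read in the same wells by CellTiter-Glo luminescence after 30 min at room temperature.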

[4] = target: Peroxisome proliferator-activated receptor delta (Homo sapiens) (UniProt Q03181); test: qHTS assay to identify small molecule antagonists of the peroxisome proliferator-activated receptor delta (PPARd) signaling pathway (AID 743215; active = well fitted inhibition curve with a large enough effect in the signal ratio in the repeat runs, not every such curve was filed as active; the % refers to the signal ratio;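 note: cells stimulated with agonist L165041 at 300 nM final during compound exposure; series mostly up to about 62 µM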)
Method in brief: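 PPARd-bla HEK293H cells (UAS-bla reporter) preincubated 5 h, then given compound plus 300 nM final L165041 agonist for 17 h at 37 C. Beta-lactamase activity read by LiveBLAzer B/G FRET substrate fluorescence after 2 h at room temperature.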

[5] = target: Bile acid receptor (Homo sapiens) (UniProt Q96RI1); test: qHTS assay to identify small molecule antagonists of the farnesoid-X-receptor (FXR) signaling pathway (AID 743217; active = well fitted inhibition curve with a large enough effect in the signal ratio in the repeat runs, not every such curve was filed as active; the % refers to the signal ratio)
Method in brief: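 FXR-UAS-bla HEK 293T cells (beta-lactamase reporter) given compound plus chenodeoxycholic acid (50 uM final), 16 h at 37C. LiveBLAzer B/G FRET substrate added for 2 h at room temperature; fluorescence read.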

[6] = qHTS assay to identify small molecule agonists of the farnesoid-X-receptor (FXR) signaling pathway - cell viability counter screen (AID 743218); note: nearly all actives have a fitted effect of over 45% in size; note: potency is the fitted concentration of half-maximal effect
Method in brief: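 FXR-UAS-bla HEK 293T cells exposed to compounds for 16 h at 37C. Cytotoxicity read in the same wells by CellTiter-Glo luminescence after 30 min at room temperature, following the beta-lactamase FRET read.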

[7] = target: Bile acid receptor (Homo sapiens) (UniProt Q96RI1); test: qHTS assay to identify small molecule agonists of the farnesoid-X-receptor (FXR) signaling pathway (AID 743220; active = well fitted activation curve with a large enough effect in the signal ratio in the repeat runs, not every such curve was filed as active; the % refers to the signal ratio)
Method in brief: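 Beta-lactamase reporter under UAS control in GeneBLAzer FXR HEK 293T cells (5000/well) measured with LiveBLAzer FRET substrate after 2 h at room temperature. Compound exposure lasted 16 h at 37C.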

[8] = qHTS assay to identify small molecule antagonists of the farnesoid-X-receptor (FXR) signaling pathway - cell viability counter screen (AID 743221; active = well fitted cell-killing curve with a large enough effect in the repeat runs, not every such curve was filed as active; note: nearly all actives have a fitted effect of over 50% in size)
Method in brief: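 HEK 293T FXR-bla cells, 5 h pre-incubation; compound + CDCA 50 uM final, 16 h, 37 C; beta-lactamase FRET read first, then CellTiter-Glo luminescence, 30 min RT.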

[9] = target: Vitamin D3 receptor (Homo sapiens) (UniProt P11473); test: qHTS assay to identify small molecule agonists of the vitamin D receptor (VDR) signaling pathway (AID 743222; calls by dose curve)
Method in brief: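 VDR-bla cells plated 4 h at 37 C, then exposed to compounds for 16 h at 37 C. Beta-lactamase reporter activity measured by fluorescence after 2 h room-temperature loading with LiveBLAzer B/G FRET substrate.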

[10] = target: Vitamin D3 receptor (Homo sapiens) (UniProt P11473); test: qHTS assay to identify small molecule antagonists of the vitamin D receptor (VDR) signaling pathway (AID 743223; active = well fitted inhibition curve with a large enough effect in the signal ratio in the repeat runs, not every such curve was filed as active; the % refers to the signal ratio)
Method in brief: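 Beta-lactamase reporter read-out: FRET substrate fluorescence after 2 h at room temperature, following 16 h exposure of VDR-bla cells to test compound plus 3 nM (final) 1alpha,25-dihydroxyvitamin D3 agonist at 37C.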

Sequence of Peroxisome proliferator-activated receptor delta (Homo sapiens) (Q03181 whole entry, looked up): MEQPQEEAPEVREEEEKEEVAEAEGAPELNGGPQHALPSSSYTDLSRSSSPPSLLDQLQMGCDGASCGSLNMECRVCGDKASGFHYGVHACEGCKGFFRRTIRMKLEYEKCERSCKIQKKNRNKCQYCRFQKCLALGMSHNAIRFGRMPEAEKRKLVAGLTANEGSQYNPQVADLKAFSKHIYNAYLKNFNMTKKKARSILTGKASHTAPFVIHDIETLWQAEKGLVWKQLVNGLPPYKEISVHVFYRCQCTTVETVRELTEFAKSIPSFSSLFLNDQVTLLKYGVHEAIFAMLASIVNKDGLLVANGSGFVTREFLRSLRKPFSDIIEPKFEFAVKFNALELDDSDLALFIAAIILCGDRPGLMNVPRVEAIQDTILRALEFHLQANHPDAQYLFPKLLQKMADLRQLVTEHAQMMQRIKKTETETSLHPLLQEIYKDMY
Sequence of Vitamin D3 receptor (Homo sapiens) (P11473 whole entry, looked up): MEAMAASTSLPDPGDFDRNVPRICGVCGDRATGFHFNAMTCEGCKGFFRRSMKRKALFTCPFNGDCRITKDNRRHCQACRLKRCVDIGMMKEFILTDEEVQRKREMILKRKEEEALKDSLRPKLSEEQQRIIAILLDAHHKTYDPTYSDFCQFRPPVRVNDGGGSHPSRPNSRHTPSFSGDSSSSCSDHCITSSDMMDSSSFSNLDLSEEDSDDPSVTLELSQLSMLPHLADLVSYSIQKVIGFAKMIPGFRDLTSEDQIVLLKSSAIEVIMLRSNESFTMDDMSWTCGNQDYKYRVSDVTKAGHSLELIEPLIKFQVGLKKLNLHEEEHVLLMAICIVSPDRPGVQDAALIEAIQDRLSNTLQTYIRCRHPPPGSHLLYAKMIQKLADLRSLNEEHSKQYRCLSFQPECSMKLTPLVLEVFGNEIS
Sequence of Bile acid receptor (Homo sapiens) (Q96RI1 whole entry, looked up): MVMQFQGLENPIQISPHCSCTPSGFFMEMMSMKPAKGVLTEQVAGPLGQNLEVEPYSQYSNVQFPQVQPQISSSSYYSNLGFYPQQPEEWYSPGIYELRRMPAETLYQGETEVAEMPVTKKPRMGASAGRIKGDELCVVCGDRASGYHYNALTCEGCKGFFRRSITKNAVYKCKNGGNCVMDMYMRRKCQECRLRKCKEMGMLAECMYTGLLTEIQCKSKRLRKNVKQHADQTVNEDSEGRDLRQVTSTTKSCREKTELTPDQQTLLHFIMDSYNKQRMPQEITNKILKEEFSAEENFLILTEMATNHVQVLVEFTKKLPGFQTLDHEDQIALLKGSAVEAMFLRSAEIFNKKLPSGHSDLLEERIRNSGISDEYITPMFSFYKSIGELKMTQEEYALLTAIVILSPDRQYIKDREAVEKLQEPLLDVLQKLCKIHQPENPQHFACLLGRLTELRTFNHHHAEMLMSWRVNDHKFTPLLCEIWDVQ

Question: Which Potency [1] does the source give for CN1C(=O)c2ccc([N+](=O)[O-])cc2C1=O here?
Answer: inactive

Question: What about the Potency [2] of the same compound?
Answer: inactive

Question: What about the Potency [3] of the same compound?
Answer: inactive

Question: And the Potency [4]?
Answer: inactive

Question: What about the Potency [5] of the same compound?
Answer: inactive

Question: What about the Potency [6] of the same compound?
Answer: inactive

Question: What about the Potency [7] of the same compound?
Answer: inactive

Question: And the Potency [8]?
Answer: inactive

Question: What about the Potency [9] of the same compound?
Answer: inactive

Question: What about the Potency [10] of the same compound?
Answer: inactive

Question: What does the source list for CNC1(C)C2CCC(C2)C1(C)C (stereo not drawn)?
Answer: Potency [1]: inactive; Potency [2]: inactive; Potency [3]: inactive; Potency [4]: inactive; Potency [5]: inactive; Potency [7]: inactive; Potency [8]: inactive; Potency [9]: inactive

Question: What does the source list for CCCCN(CCO)CCCC?
Answer: Potency [1]: inactive; Potency [2]: inactive; Potency [3]: inactive; Potency [4]: inactive; Potency [5]: inactive; Potency [7]: inactive; Potency [8]: inactive; Potency [9]: inactive; Potency [10]: inactive

Question: Which Potency [1] does the source give for CC(=O)Nc1ccc(C(=O)CCl)cc1 here?
Answer: inactive and 49 µM (active)

Question: And the Potency [2]?
Answer: inactive

Question: What about the Potency [3] of the same compound?
Answer: inactive and 43.6 µM (active)

Question: And the Potency [4]?
Answer: inactive

Question: And the Potency [5]?
Answer: inactive

Question: What about the Potency [8] of the same compound?
Answer: inactive

Question: What about the Potency [9] of the same compound?
Answer: inactive

Question: Which Potency [1] does the source give for CC(C)(C)NCC(O)COc1ccccc1OCC1CCCO1 (stereo not drawn) here?
Answer: inactive

Question: And the Potency [2]?
Answer: inactive

Question: What about the Potency [3] of the same compound?
Answer: inactive

Question: What about the Potency [4] of the same compound?
Answer: inactive

Question: And the Potency [5]?
Answer: inactive

Question: And the Potency [6]?
Answer: inactive

Question: What about the Potency [7] of the same compound?
Answer: inactive

Question: And the Potency [8]?
Answer: inactive

Question: Which Potency [1] does the source give for OCC(CO)N[C@H]1C[C@](O)(CO)[C@@H](O)[C@H](O)[C@H]1O here?
Answer: inactive

Question: What about the Potency [2] of the same compound?
Answer: inactive

Question: What about the Potency [3] of the same compound?
Answer: inactive

Question: What about the Potency [4] of the same compound?
Answer: inactive

Question: What about the Potency [5] of the same compound?
Answer: inactive

Question: And the Potency [7]?
Answer: inactive

Question: And the Potency [8]?
Answer: inactive

Question: And the Potency [9]?
Answer: inactive

Question: With c1cnc2cc3c(cc2n1)C1CNCC3C1 as the compound, how does the Potency [1] read?
Answer: inactive

Question: And the Potency [2]?
Answer: inactive

Question: And the Potency [3]?
Answer: inactive

Question: What about the Potency [4] of the same compound?
Answer: inactive

Question: What about the Potency [5] of the same compound?
Answer: inactive

Question: And the Potency [6]?
Answer: inactive

Question: What about the Potency [7] of the same compound?
Answer: inactive

Question: What about the Potency [8] of the same compound?
Answer: inactive

Question: What about the Potency [9] of the same compound?
Answer: inactive

Question: And the Potency [10]?
Answer: inactive

Question: For CCn1cc(C(=O)O)c(=O)c2cc(F)c(N3CCNC(C)C3)c(F)c21 (stereo not drawn), which Potency [1] is on record?
Answer: inactive

Question: And the Potency [2]?
Answer: inactive

Question: What about the Potency [3] of the same compound?
Answer: inactive

Question: What about the Potency [4] of the same compound?
Answer: inactive

Question: What about the Potency [6] of the same compound?
Answer: inactive

Question: What about the Potency [8] of the same compound?
Answer: inactive

Question: For Clc1ccc2c(c1)C(N1CCNCC1)=Nc1ccccc1O2, which Potency [1] is on record?
Answer: 27.5 µM (active) and 26.6 µM (active)

Question: And the Potency [2]?
Answer: inactive

Question: And the Potency [3]?
Answer: 2.19 µM (active) and inactive

Question: What about the Potency [4] of the same compound?
Answer: inactive

Question: What about the Potency [6] of the same compound?
Answer: 38.9 µM (active)

Question: And the Potency [8]?
Answer: inactive

Question: Which results are given for Cc1scc2c1N(C(=O)CN1CCN(C)CC1)c1ccccc1NC2=O?
Answer: Potency [1]: inactive; Potency [2]: inactive; Potency [3]: inactive; Potency [4]: inactive; Potency [5]: inactive; Potency [6]: inactive; Potency [7]: inactive; Potency [8]: inactive; Potency [9]: inactive; Potency [10]: inactive

Question: What does the source list for c1ccc2c(c1)CCCC2C1=NCCN1 (stereo not drawn)?
Answer: Potency [1]: inactive; Potency [2]: inactive; Potency [3]: inactive; Potency [4]: inactive; Potency [5]: inactive; Potency [6]: inactive; Potency [7]: inactive; Potency [8]: inactive; Potency [9]: inactive

Question: For C=CS(=O)(=O)O, which Potency [1] is on record?
Answer: inactive

Question: What about the Potency [2] of the same compound?
Answer: inactive

Question: And the Potency [3]?
Answer: inactive

Question: What about the Potency [4] of the same compound?
Answer: inactive

Question: What about the Potency [6] of the same compound?
Answer: inactive

Question: What about the Potency [7] of the same compound?
Answer: inactive

Question: And the Potency [8]?
Answer: inactive

Question: What about the Potency [9] of the same compound?
Answer: inactive

Question: What about the Potency [10] of the same compound?
Answer: inactive

Question: What does the source list for CCOC(=O)C(C)C(C)=O (stereo not drawn)?
Answer: Potency [1]: inactive; Potency [2]: inactive; Potency [3]: inactive; Potency [4]: inactive; Potency [6]: inactive; Potency [8]: inactive

Question: What does the source list for CCCCOCCOC(=O)c1ccccc1C(=O)OCCOCCCC?
Answer: Potency [1]: 47.9 µM (active) and inactive; Potency [2]: inactive; Potency [3]: 42.7 µM (active) and inactive; Potency [4]: inactive; Potency [6]: inactive; Potency [7]: inactive; Potency [8]: inactive; Potency [9]: inactive; Potency [10]: inactive

Question: Which results are given for NC(N)=Nc1nc(CSCC/C(N)=N/S(N)(=O)=O)cs1?
Answer: Potency [1]: inactive; Potency [2]: inactive; Potency [3]: inactive; Potency [4]: inactive; Potency [5]: inactive; Potency [6]: inactive; Potency [7]: inactive; Potency [8]: inactive; Potency [9]: inactive; Potency [10]: inactive

Question: What does the source list for Cc1cccc(O)c1C?
Answer: Potency [1]: inactive; Potency [2]: inactive; Potency [3]: inactive; Potency [4]: inactive; Potency [5]: inactive; Potency [6]: inactive; Potency [7]: inactive; Potency [8]: inactive; Potency [9]: inactive; Potency [10]: inactive

Question: For CO[Si](OC)(OC)c1ccccc1, which Potency [1] is on record?
Answer: inactive

Question: And the Potency [2]?
Answer: inactive

Question: What about the Potency [3] of the same compound?
Answer: inactive

Question: And the Potency [4]?
Answer: inactive

Question: And the Potency [8]?
Answer: inactive

Question: What about the Potency [10] of the same compound?
Answer: inactive

Question: With CCc1ccc(C(c2ccc(CC)cc2)C(Cl)Cl)cc1 as the compound, how does the Potency [1] read?
Answer: inactive

Question: And the Potency [2]?
Answer: inactive

Question: What about the Potency [3] of the same compound?
Answer: inactive

Question: What about the Potency [4] of the same compound?
Answer: inactive

Question: What about the Potency [7] of the same compound?
Answer: inactive

Question: What about the Potency [8] of the same compound?
Answer: inactive

Question: What about the Potency [9] of the same compound?
Answer: inactive

Question: And the Potency [10]?
Answer: inactive

Question: Which results are given for CC(COc1ccccc1)N(CCCl)Cc1ccccc1 (stereo not drawn)?
Answer: Potency [1]: inactive; Potency [2]: inactive; Potency [3]: inactive; Potency [4]: inactive; Potency [6]: 49 µM (active) and inactive; Potency [8]: inactive; Potency [9]: inactive; Potency [10]: inactive

Question: Which results are given for O=Cc1ccc(Cl)cc1?
Answer: Potency [1]: inactive; Potency [2]: inactive; Potency [3]: inactive; Potency [4]: inactive; Potency [8]: inactive; Potency [9]: inactive; Potency [10]: inactive

Question: Which results are given for CC(C)CCOC(=O)c1ccc(N(C)C)cc1?
Answer: Potency [1]: inactive; Potency [2]: inactive; Potency [3]: inactive; Potency [4]: inactive; Potency [6]: inactive; Potency [8]: inactive; Potency [9]: inactive; Potency [10]: inactive

Question: With CC1COC(=O)O1 (stereo not drawn) as the compound, how does the Potency [1] read?
Answer: inactive

Question: And the Potency [2]?
Answer: inactive

Question: What about the Potency [3] of the same compound?
Answer: inactive

Question: And the Potency [5]?
Answer: inactive

Question: And the Potency [7]?
Answer: inactive

Question: What about the Potency [8] of the same compound?
Answer: inactive

Question: And the Potency [9]?
Answer: inactive

Question: And the Potency [10]?
Answer: inactive

Question: For COC(=O)/C=C/c1ccccc1, which Potency [1] is on record?
Answer: inactive

Question: What about the Potency [2] of the same compound?
Answer: inactive

Question: And the Potency [3]?
Answer: inactive

Question: And the Potency [4]?
Answer: inactive

Question: What about the Potency [6] of the same compound?
Answer: inactive

Question: And the Potency [8]?
Answer: inactive

Question: And the Potency [9]?
Answer: inactive

Question: And the Potency [10]?
Answer: inactive
